From PubChem
TrxR1 inh: inhibitors of rat thioredoxin reductase 1. O89049. recombinant rTrxR1, NADPH fluorescence consumption, selenite substrate. Potency, µM (top dose mostly 114 µM), inactives show at the highest dose activity change, negative = inhibition, most hits filed as inhibitors. actives 1% (n = 390,000); also: nearly all actives have a fitted effect of over 65% in size
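Rat TrxR1 (90 nM in the dispensed reagent) was pre-reduced with 400 uM NADPH for 5 min at room temperature, then incubated with compound for 15 min. After 400 uM selenite was added, NADPH fluorescence (Ex 340/Em 450 nm) was followed for 8 min.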
VDR inhibitor: inhibitors of human vitamin D receptor; P11473; VDR-SRC2-3 peptide fluorescence polarization, 2 h; Potency, µM, without a hit: max response, negative = inhibition, most hits filed as inhibitors; actives 0.93% (n = 400,000); AID 504847
Target sequence (P11473 whole entry, looked up): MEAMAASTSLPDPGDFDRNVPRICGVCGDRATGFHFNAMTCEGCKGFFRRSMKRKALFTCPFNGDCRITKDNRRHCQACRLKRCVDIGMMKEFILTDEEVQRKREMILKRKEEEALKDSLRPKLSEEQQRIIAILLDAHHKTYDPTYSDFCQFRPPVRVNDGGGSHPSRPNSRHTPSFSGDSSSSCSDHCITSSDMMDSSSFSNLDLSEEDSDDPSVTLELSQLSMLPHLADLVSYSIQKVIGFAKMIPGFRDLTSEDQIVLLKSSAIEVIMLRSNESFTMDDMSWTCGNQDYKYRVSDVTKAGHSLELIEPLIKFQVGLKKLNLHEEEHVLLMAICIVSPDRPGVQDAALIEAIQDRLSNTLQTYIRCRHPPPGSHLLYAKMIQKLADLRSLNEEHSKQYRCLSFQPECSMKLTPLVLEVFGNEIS
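Fluorescence polarization assay measuring small-molecule disruption of VDR binding to the coregulator peptide SRC2-3. Compounds were pin-transferred (23 nl) into the reagent mix and incubated 2 h at room temperature before reading.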
TrxR1 substrate: is turned over as a substrate by rat TrxR1 | purified TrxR1 substrate turnover, NADPH consumption readout | Potency, µM (titrated, usually from 114 µM), for inactives: at the highest dose activity change, negative = substrate turnover | actives 0.01% (n = 390,000); also: nearly all actives have a fitted effect of over 50% in size
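Rat TrxR1, dispensed at 90 nM, was prereduced with 400 uM NADPH (final) for 5 min at ~22 deg C, then incubated with compound 15 min before 400 uM selenite. A first-read NADPH fluorescence drop versus no-compound background flagged substrates.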
PLK1 PBD block: PLK1 (human) polo-box domain binding inhibition; AID 720504; P53350; Plk1 PBD binding of FITC phosphopeptide, fluorescence polarization; actives 2.8% (n = 360,000); Potency, µM, for the others: max response, negative = inhibition, hits mostly inhibitors; also: series mostly up to about 57 µM; nearly all actives have a fitted effect of over 65% in size
Sfp inh: Sfp phosphopantetheinyl transferase inhibition. Biochemical Sfp PPTase activity, qHTS. Potency, µM, inactives show largest response in the series, negative = inhibition, hits mostly inhibitors. AID 1490. actives 3.5% (n = 310,000). Q9F4F7;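 also: the enzyme is Sfp with the accession as filed and its product quenches rhodamine fluorescence; 0% = enzyme reaction without inhibitor and -100% = no enzyme wells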
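Reaction rates are the 30-min fluorescence difference (ex 525, em 598 nm) in wells containing 15 nM Sfp, 5 uM rhodamine-CoA and 12.5 uM BHQ-2-YbbR at pH 7.6 with 10 mM MgCl2.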
mIDH1 inhibitor: inhibitors of human mutant IDH1 R132H; Potency, µM (titrated, usually from 76.6 µM), for inactives: at the top dose activity change, negative = inhibition, actives largely listed as inhibitors; IDH1-R132H enzyme, NADPH consumption, diaphorase/resazurin fluorescence; actives 0.093% (n = 390,000); also: nearly all actives have a fitted effect of over 65% in size
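IDH1-R132H (0.5 ug/mL dispensed) in pH 7.5 Tris buffer was preincubated 30 min with compound, then given a substrate mix of 0.016 mM NADPH and 2 mM alpha-KG for 80 min at room temperature; remaining NADPH was read by diaphorase/resazurin fluorescence.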
Numbers without * were called inactive; u = inconclusive; x = not tested or not shown; ! = not active in a repeat; [ ] = remark or other dose. An excerpt weighted towards active compounds, which were near 5.2% of everything screened. Calls follow the shape of the dose curve; as a rule, active = well fitted curve in the direction sought with a large enough effect; inconclusive = small, poorly fitted or top-dose-only effect, or another doubt; inactive = no such curve, though single readings can be large; an effect the other way counts as inactive or inconclusive. Unless noted, % is scaled to controls: 0 for no effect and ±100 for the full control effect; potency is read from the fitted curve at half-maximal effect.

SMILES	TrxR1 inh	VDR inhibitor	TrxR1 substrate	PLK1 PBD block	Sfp inh	mIDH1 inhibitor
Nc1cc(C(=O)O)c(N)c2c1C(=O)c1ccccc1C2=O	15%	8.9µM*	-7%	19µM*	u	0%
O=C(CNC(=O)C1CCCCC1)OCC(=O)c1ccc(C2CCCCC2)cc1	3%	-3%	-5%	x	x	x
O=C(C[n+]1cccc2cccc(O)c21)c1ccccc1	4%	x	-6%	x	x	x
Cc1nc2cc(-c3ccsc3-n3c(C)ccc3C)[nH]n2c(=O)c1Cl	-29%	-19%	-9%	-20%	u	-5%
COc1ccc(Nc2ncnc3c2cnn3Cc2ccccc2)cc1OC	17%	-7%	-3%	-1%	8%	0%
O=C(CCN1C(=O)S/C(=C\c2ccccc2)C1=O)N1CCCCC1	1%	-9%	0%	-8%	7%	4%
Cc1cc(C)c(NC(=O)Cn2nnc(C(=O)Nc3ccc(F)cc3F)c2N)c(C)c1	-1%	-1%	0%	2%	-3%	-9%
COc1cc(OC)cc(-c2c(C#Cc3ccsc3)c3cc(-c4ccc(CN5CCOCC5)cc4)ccc3n2C)c1	11%[57.1 µM]	-10%	27%[57.1 µM]	-10%	x	-1%
CCC1Cc2cc(O)ccc2C2=C1c1ccc(O)cc1CC2CC (stereo not drawn)	x	u	x	x	5%	x
CCOc1cc(N2CCOCC2)c(OCC)cc1NC(=O)CN1CCc2ccccc2C1	11%	6%	-1%	0%	45µM*	1%
Cc1ccc(S(=O)(=O)NNc2nc3ccccc3nc2C(F)(F)F)cc1	15%[0.457 µM]	u	3%	8.4µM*	11µM*	6%
CC(=O)N/N=C(\N)c1nonc1N	18%	7%	2%	2%	89µM*	-5%
COC(=O)CN1C(=O)S/C(=C/c2ccc(N3CCCCC3)o2)C1=O	3.5µM*	32µM*	-15%	86%	7.1µM*	10%
CC(=O)Nc1ccc(C(=O)Nc2nc(-c3ccccn3)cs2)cc1	50µM*	-24%	-4%	24µM*	16µM*	4%
COc1ccc(N2CCN(C(=O)c3cnn(-c4ccc(F)cc4)c3-n3cccc3)CC2)cc1	19%	-2%	4%	x	x	-3%
COc1nc(C)nc2c1sc1nc3c(cc12)COC(C)(C)C3	8%[57.1 µM]	-23%	23%[57.1 µM]	27µM*	19%	-2%
O=C(c1ncn(Cc2ccccc2)c1C(=O)N1CCN(c2ccccc2)CC1)N1CCN(c2ccccc2)CC1	6%	-3%	2%	-5%	x	2%
COc1ccc(S(=O)(=O)N(CC(=O)NCc2ccco2)C2CCCCC2)cc1OC	u	-2%	6%[57.1 µM]	-8%	50µM*	-2%
CSC1=NCCN1C(=O)c1ccc(S(=O)(=O)N(C)C)cc1	11%	-21%	6%	27µM*	2%	2%
O=C(O)c1ccnc(C(=O)O)c1	15%	10%	-1%	-5%	35µM*	12%
CCCCCCCCN1C(=O)[C@H](CC(=O)NCCC(C)C)C[C@@]2(C(=O)OCC)CCC=C12	x	x	x	-2%	x	x
CC1CCC/C(=C\Nc2ccc(O)cc2)C1=O (stereo not drawn)	20µM*	-30%	-14%	-5%	45µM*	8%
CN(C)C(=O)c1ccc(NC(=O)c2cc(-n3cnnc3)ccc2Cl)cc1	4%	u	-2%	17µM*	-1%	-2%
O=C(NC12CC3CC(CC(C3)C1)C2)c1cnccn1	-22%	-3%	-5%	-18%	-7%	-1%
CCC(C(=O)Nc1nccs1)c1ccccc1 (stereo not drawn)	-14%	-18%	-11%	-16%	-9%	-2%
SMILES	TrxR1 inh	VDR inhibitor	TrxR1 substrate	PLK1 PBD block	Sfp inh	mIDH1 inhibitor
CCCC(=O)N1CCC1(C)C(=O)NCc1ccccc1SC (stereo not drawn)	x	x	x	-1%	x	x
CSc1ncc(Cl)c(C(=O)Nc2ccc(C)c(C)c2)n1	23%	7%	4%	-7%	3%	10%
Cc1cc(NCc2ccccc2Cl)n2cnnc2n1	3%	4%	4%	x	x	1%
Oc1ccc(N2CCN(c3ncnc4sc(-c5ccccc5)cc34)CC2)cc1	20%[57.1 µM]	10%	-2%	-9%	20µM*	-5%
CCN1CCN(C(=S)NCCOC)CC1	-7%	-18%	2%	30µM*	-6%	-6%
CCCCCCCC/C=C\CCCCCCCC(=O)NCCCC(=O)O	x	-8%	x	x	22%	x
COc1cc2c(c(OC)c1OC)-c1c(cc(OC)c(OC)c1OC)CC(C)C(C)C2 (stereo not drawn)	x	-17%	x	x	-22%	x
Cn1c(N/N=C/c2c[nH]c3ccccc23)nc2ccccc21	5%	-12%	2%	-6%	-25%	1%
C/C=C/Cn1c(SC)nc2c1c(=O)[nH]c(=O)n2C	10%[57.1 µM]	-9%	7%[57.1 µM]	27µM*	u	14%
COc1cc(/C=C2/C(=N)N3C(SC)=NSC3=NC2=O)ccc1OC(=O)c1ccco1	7%[57.1 µM]	u	3%[57.1 µM]	u	1%	-3%
Cc1cc(C)c(COc2ccc(/C=N/n3c(C)n[nH]c3=S)cc2)c(C)c1	-31%	-3%	-17%	u	50µM*	2%
CC(C)N(Cc1ccccc1)C(=O)CN1C(=O)NC2(CCCCCC2)C1=O	33%	5%	0%	-9%	x	3%
CC1CCN(c2ccc(-c3nc(-c4ccccc4)no3)cc2[N+](=O)[O-])CC1	19%	-5%	-3%	x	x	0%
CCCCCCCCC1OC1CCCCCCCC(=O)O (stereo not drawn)	x	0%	x	x	13%	x
CC1CCN(S(=O)(=O)c2ccc3c(c2)N(CC(=O)NC(C)(C)C)C(=O)CS3)CC1	-1%	-2%	-5%	x	x	8%
Cc1noc(C)c1C(=O)Nc1sc2c(c1C(N)=O)CCCCC2	3%	-3%	4%	-16%	45µM*	0%
Clc1ccc(CSc2nnc(-c3ccc4c(c3)OCO4)o2)cc1	14%[57.1 µM]	1%	8%[57.1 µM]	-7%	50µM*	-1%
COc1ccc(-n2c(SCC(=O)N3CCC(C)CC3)nc3c([nH]c4ccccc43)c2=O)cc1	28%[57.1 µM]	-3%	2%[57.1 µM]	x	x	-8%
